A number with no mark means an inactive call. For some assays here: Results with a measured potency or affinity are listed apart. Active and inactive are the calls of the source. Unless noted, how the calls were made is not given here.

A short description of test [1]: antimalarial activity against Dd2 strain (AID 2302;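 active means growth inhibition above 50% at the single 2 µM test dose, taken to imply half-maximal potency below 2 µM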;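 further: 0% = DMSO untreated growth and 100% = chloroquine plus artemisinin killed control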). To be noted: P. falciparum Dd2 in RBCs, LDH growth readout, 72 h; at 2 µM; active compounds read high.
A short description of test [2]: human hepatoma cell viability loss – ATP luminescence, cytotoxicity control for P. falciparum antimalarial project, primary screen (AID 2303;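 active means inhibition above 50%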;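 further: 0% = DMSO wells and 100% = digitonin-killed cells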). As to conditions: HepG2 viability, 24-48 h, at 10 µM, active compounds read high.
Test [3] deals with L-lactate dehydrogenase (Plasmodium falciparum (isolate CDC / Honduras)) (UniProt Q27743). In words: PfLDH activity inhibition – cell lysate, 3D7 strain, counter-screen for P. falciparum growth inhibition project (AID 2304).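 Further: 0% = vehicle and 100% = reference inhibitor.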 To be noted: P. falciparum 3D7 crude extract, LDH APAD/NBT absorbance; at 2 µM; active compounds read high.
Test [4] can be described thus: inhibition of 3D7 malaria parasite growth – strain 3D7 (AID 2306).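 Further: 0% = DMSO wells and 100% = chloroquine plus artemisinin control wells.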 To be noted: P. falciparum 3D7 erythrocytic growth, LDH absorbance, 72 h; at 2 µM; active compounds read high.
Test [5] concerns the target Calcium-dependent protein kinase 1 (Plasmodium falciparum (isolate 3D7)) (UniProt P62344). In words: PfCDPK1 kinase inhibitors, biochemical, TCAMS library (AID 1159585; cut-off not given, nearly all actives have IC50 up to about 0.98 µM;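 further: inhibitors leave more ATP so luminescence rises with inhibition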). As to conditions: recombinant PfCDPK1, Kinase-Glo ATP depletion luminescence.
In test [6] the target is Plasmodium falciparum protein kinase 6 (PK6, PF3D7_1337100) (UniProt Q8IDW1). Description: PfPK6 kinase inhibitors, biochemical, TCAMS library (AID 1159586). To be noted: recombinant PfPK6, Kinase-Glo ATP depletion luminescence.
Test [7] concerns the target Protein kinase 7 (PK7), Plasmodium falciparum 3D7 (PF3D7_0213400) (UniProt Q7YTF7). Description: inhibition of Plasmodium PK7 catalytic activity – biochemical, TCAMS antimalarial set, Kinase-Glo luminescence (AID 1159587). As to conditions: recombinant PfPK7, Kinase-Glo ATP depletion luminescence.
Test [8] concerns the target Calcium-dependent protein kinase 4 (Plasmodium falciparum (isolate 3D7)) (UniProt Q8IBS5). Description: PfCDPK4 kinase inhibitors, biochemical, TCAMS library (AID 1159588; cut-off not given, nearly all actives have IC50 up to about 0.91 µM). As to conditions: recombinant PfCDPK4, Kinase-Glo ATP depletion luminescence.

Sequence of Calcium-dependent protein kinase 1 (Plasmodium falciparum (isolate 3D7)) (P62344 whole entry, looked up): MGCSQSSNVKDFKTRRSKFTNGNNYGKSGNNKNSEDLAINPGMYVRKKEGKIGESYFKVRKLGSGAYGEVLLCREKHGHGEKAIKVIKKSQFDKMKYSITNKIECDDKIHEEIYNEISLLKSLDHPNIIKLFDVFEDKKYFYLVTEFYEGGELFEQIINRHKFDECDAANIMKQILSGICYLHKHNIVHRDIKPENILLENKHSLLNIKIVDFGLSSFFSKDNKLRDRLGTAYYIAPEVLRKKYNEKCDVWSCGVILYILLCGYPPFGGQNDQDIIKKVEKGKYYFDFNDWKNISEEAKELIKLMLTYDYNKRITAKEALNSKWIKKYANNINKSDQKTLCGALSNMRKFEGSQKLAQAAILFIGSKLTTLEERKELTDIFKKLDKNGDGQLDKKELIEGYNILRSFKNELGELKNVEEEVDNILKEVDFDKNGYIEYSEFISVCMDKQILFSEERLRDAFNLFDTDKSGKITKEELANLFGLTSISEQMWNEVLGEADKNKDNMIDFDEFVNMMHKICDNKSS
Sequence of Plasmodium falciparum protein kinase 6 (PK6, PF3D7_1337100) (Q8IDW1 1-305): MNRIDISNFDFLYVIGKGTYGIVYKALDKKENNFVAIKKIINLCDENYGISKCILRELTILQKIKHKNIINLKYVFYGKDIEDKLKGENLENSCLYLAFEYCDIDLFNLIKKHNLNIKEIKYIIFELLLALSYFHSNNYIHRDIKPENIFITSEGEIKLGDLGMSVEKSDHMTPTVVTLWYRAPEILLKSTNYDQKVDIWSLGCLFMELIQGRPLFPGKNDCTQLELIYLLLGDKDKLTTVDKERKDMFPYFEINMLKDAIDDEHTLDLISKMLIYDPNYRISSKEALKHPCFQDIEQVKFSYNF
Sequence of Protein kinase 7 (PK7), Plasmodium falciparum 3D7 (PF3D7_0213400) (Q7YTF7 1-343): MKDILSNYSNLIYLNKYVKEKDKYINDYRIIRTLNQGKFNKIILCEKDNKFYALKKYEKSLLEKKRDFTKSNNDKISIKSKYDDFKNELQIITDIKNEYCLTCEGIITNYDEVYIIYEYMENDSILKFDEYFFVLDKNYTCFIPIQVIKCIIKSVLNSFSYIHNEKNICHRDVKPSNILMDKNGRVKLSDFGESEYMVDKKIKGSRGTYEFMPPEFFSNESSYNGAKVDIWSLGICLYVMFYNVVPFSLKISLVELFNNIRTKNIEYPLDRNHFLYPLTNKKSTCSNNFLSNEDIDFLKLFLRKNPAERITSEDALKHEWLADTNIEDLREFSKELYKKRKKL
Sequence of L-lactate dehydrogenase (Plasmodium falciparum (isolate CDC / Honduras)) (Q27743 whole entry, looked up): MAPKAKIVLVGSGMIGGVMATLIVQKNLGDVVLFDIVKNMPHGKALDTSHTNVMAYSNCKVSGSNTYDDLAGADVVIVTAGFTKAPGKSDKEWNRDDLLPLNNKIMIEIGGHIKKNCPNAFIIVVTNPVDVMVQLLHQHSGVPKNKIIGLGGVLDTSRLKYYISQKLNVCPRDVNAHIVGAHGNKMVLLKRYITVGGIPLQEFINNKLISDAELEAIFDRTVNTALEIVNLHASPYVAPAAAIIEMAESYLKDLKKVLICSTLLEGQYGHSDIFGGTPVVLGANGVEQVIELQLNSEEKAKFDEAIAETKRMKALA
Sequence of Calcium-dependent protein kinase 4 (Plasmodium falciparum (isolate 3D7)) (Q8IBS5 whole entry, looked up): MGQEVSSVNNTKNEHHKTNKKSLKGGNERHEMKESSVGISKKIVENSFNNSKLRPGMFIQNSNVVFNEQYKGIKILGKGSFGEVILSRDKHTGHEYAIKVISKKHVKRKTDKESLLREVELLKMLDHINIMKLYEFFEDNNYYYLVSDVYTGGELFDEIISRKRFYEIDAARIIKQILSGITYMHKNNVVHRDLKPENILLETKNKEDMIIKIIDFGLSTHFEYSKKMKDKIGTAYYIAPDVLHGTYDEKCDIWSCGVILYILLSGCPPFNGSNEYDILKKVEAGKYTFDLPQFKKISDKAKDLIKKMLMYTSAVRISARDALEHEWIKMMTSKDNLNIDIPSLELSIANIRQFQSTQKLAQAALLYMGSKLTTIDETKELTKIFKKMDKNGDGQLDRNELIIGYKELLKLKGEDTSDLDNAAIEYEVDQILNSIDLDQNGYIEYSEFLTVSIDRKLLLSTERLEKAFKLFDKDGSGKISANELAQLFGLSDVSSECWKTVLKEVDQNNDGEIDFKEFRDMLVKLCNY

On to `CO/C(=C\C=C\c1cc2cc(Cl)c(Cl)cc2[nH]1)C(=O)NCCCNCCN(C)c1ccccc1`, for which the growth inhibition in test [1] was 55% (active); in test [4] it was 100% (active). The results for the inhibition in test [2] and in test [3] were 33% and 2%, respectively. Also, the result in test [5], in test [6], in test [7] and in test [8] was inactive.
With `CCc1c[nH]c2c(N3CCCS3(=O)=O)cc(C(=O)N[C@@H](Cc3ccccc3)[C@H](O)CNC(C)(C)c3cccc(C(F)(F)F)c3)cc12`, the growth inhibition in test [1] was 99% (active); in test [4] it was 97% (active). Besides, the inhibition in test [2] is 20%; in test [3], 2%. In addition, the outcome in test [5], in test [6], in test [7] and in test [8] was inactive.
As for `Cc1cc(OCCCN2CCCCC2)ccc1NC(=O)COc1ccc(Cl)cc1C(=O)c1cc(C#N)cc(C(F)(F)F)c1`, the figures for the growth inhibition in test [1] and in test [4] were 7% and 87% (active), respectively. For the same compound, the inhibition in test [2] was 23%; in test [3], -5%. Moreover, the outcome in test [5], in test [6], in test [7] and in test [8] was inactive.
Take `CCCn1cc2c(ccc3nc(N)nc(N)c32)n1`: the growth inhibition in test [1] is 0%; in test [4], 95% (active). Moreover, the inhibition in test [2] was 65% (active); in test [3], 5%. The outcome in test [5], in test [6], in test [7] and in test [8] was inactive.
With `NC(=O)C1CCN(Cc2ccc(-c3ccc(-c4nc5ccc(C(F)(F)F)cc5[nH]4)s3)cc2)CC1`, the growth inhibition in test [1] was 91% (active); in test [4] it was 99% (active). Further, the inhibition in test [2] was 22%; in test [3] it was -5%. In addition, the result in test [5], in test [6], in test [7] and in test [8] was inactive.
On to `CN1CCN(c2ccnc3ccc(NC(=O)Nc4ccc(Cl)cc4)cc23)CC1`, for which the figures for the growth inhibition in test [1] and in test [4] were 99% (active) and 103% (active), respectively. Besides, the inhibition in test [2] was 11%; in test [3] it was 0%. Besides, the result in test [5], in test [6], in test [7] and in test [8] was inactive.
Regarding `COc1ccc(CNC2Cc3ccccc3C2)cc1-c1ccc(S(=O)(=O)NCCc2ccccn2)s1`, the growth inhibition is 22% in test [1] and 92% (active) in test [4]. The values for the inhibition in test [2] and in test [3] were 11% and 0%, respectively. The outcome in test [5], in test [6], in test [7] and in test [8] was inactive.
Regarding `Oc1ccc(-c2cc(-c3ccc(O)cc3)nc(-c3ccccc3)n2)cc1`, the figures for the growth inhibition in test [1] and in test [4] were 97% (active) and 96% (active), respectively. For the same compound, the values for the inhibition in test [2] and in test [3] were 0% and -1%, respectively. Moreover, the result in test [5], in test [6], in test [7] and in test [8] was inactive.
`CCOC(=O)c1cnc2c(OC)cc(OC)c(Cl)c2c1Nc1cccc(C)c1C`: the values for the growth inhibition in test [1] and in test [4] were 99% (active) and 102% (active), respectively. Further, the inhibition is 5% in test [2] and 0% in test [3]. Also, the result in test [5], in test [6], in test [7] and in test [8] was inactive.
Turning to `CCOc1cc(CC)ccc1C1CCN(CCCCNC(=O)c2ccc(NC(=O)c3ccc(Cl)cc3)cc2)CC1`, the growth inhibition was 58% (active) in test [1] and 101% (active) in test [4]. The results for the inhibition in test [2] and in test [3] were 11% and 5%, respectively. Further, the outcome in test [5], in test [6], in test [7] and in test [8] was inactive.

For the origin of these results see PubChem BioAssay.
